An excerpt weighted towards active compounds, which were near 2.2% of everything screened.
pCIP destab = lowers stability of the mouse p/CIP coactivator protein; Q05BA5; decrease of EGFP signal, % at 10 µM; 0.01% of 290,000 active; F442A p/CIP-EGFP cells, EGFP fluorescence, 16 h;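 active = EGFP signal decrease of at least 30% at 10 µM or well 3 SD below plate mean, unless failing retest; inactive = the rest, including hits failing retest or dose response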
Target sequence (Q05BA5 1-1403): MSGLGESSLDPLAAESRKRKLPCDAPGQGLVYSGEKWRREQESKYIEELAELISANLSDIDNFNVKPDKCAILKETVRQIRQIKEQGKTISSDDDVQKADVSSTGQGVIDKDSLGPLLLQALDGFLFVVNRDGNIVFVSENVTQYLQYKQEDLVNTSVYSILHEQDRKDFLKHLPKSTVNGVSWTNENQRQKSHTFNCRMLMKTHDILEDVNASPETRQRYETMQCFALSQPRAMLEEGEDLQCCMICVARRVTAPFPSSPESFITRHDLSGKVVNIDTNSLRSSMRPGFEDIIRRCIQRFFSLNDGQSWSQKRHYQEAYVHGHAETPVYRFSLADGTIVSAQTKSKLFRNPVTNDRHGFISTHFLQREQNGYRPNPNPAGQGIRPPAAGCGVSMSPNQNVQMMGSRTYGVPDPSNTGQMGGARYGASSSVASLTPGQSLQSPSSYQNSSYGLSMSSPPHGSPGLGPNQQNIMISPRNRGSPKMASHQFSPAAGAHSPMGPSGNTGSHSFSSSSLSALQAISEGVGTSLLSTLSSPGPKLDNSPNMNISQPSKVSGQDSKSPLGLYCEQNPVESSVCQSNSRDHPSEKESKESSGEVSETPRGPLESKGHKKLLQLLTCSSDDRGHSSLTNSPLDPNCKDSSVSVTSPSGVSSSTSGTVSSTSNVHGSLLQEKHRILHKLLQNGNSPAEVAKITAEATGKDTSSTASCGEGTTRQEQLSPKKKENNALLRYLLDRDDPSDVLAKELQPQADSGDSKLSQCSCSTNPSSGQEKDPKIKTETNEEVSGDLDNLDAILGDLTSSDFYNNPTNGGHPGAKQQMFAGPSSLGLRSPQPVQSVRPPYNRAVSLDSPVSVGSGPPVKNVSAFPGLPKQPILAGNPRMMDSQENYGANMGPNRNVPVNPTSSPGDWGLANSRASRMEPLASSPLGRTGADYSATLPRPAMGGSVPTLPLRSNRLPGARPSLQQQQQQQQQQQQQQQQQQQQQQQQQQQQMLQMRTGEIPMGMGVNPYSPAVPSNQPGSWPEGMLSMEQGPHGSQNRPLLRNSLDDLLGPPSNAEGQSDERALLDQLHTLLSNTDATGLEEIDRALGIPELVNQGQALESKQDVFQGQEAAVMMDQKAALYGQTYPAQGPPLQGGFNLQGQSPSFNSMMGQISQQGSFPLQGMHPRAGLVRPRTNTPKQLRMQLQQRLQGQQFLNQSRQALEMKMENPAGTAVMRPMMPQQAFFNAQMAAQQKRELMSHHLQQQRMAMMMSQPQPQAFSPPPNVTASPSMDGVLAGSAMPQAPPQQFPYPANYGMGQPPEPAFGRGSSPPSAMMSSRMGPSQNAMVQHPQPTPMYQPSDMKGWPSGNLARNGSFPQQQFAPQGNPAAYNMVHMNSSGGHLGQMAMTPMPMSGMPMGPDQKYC
PHOSPHO1 block = blocks human PHOSPHO1 phosphatase activity. AID 1565. inhibition, % at 13.3 µM. 1.1% of 290,000 active. recombinant PHOSPHO1, absorbance phosphatase assay. Q8TCT1; in the data active = inhibition above about 60%
Mot1-301 SUMO = SUMOylation pathway inhibition by Mot1-301 growth rescue; S. cerevisiae Mot1-301 growth rescue, ATP luminescence, 38.5C; percent above DMSO median, 100 means doubled; growth rescue, % at 18.8 µM; 1% of 320,000 active; AID 2716;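 active = every valid replicate shows activation above 250% relative to neutral control wells; inactive = the rest, any valid replicate at or below 250%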;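 note: OY570 slx delta 5 strain wells were the positive control but not used for scaling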
HDAC3 inh = blocks human histone deacetylase 3; recombinant HDAC3, fluorogenic peptide/trypsin coupled, fluorescence; O15379; 0.15% of 320,000 active; inhibition, % at 8.3 µM; in the data active = inhibition above about 26%, passing the limit was not always enough
JMJD2C inh = inhibitors of human GASC-1 (JMJD2C) demethylase; Q9H3R0; GST-JMJD2C(1-420) H3K9me3 demethylation, DELFIA europium; inhibition, % at 2.35 µM; 0.069% of 330,000 active;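 active = more than half of a compound's replicate wells show inhibition beyond 50%, single wells judged on their own value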;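 note: signal counts dimethyl H3K9 product captured on neutravidin plate; 0% = median of DMSO wells and 100% = 0.3 times that DMSO median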
PvdQ inh = P. aeruginosa PvdQ acylase inhibition; AID 488965; 0.063% of 340,000 active; purified PvdQ acylase, fluorescence plate reader; inhibition, % at 10 µM; in the data active = inhibition above about 30%, passing the limit was not always enough;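 note: 0% = vehicle neutral wells and 100% = reference inhibitor wells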
An asterisk follows results filed as active; x = not tested or not shown.

SMILES | pCIP destab | PHOSPHO1 block | Mot1-301 SUMO | HDAC3 inh | JMJD2C inh | PvdQ inh
Nn1cc(-c2ccccc2)nc1SCC(=O)NCCN1C(=O)CSC1=O | 0.2 | 81.6* | 115.7 | 0.9 | 0.2 | -5.6
O=C(CCn1c(=O)oc2ccccc21)NC1=NCCS1 | 3.3 | -2.3 | 342.0* | 1.8 | -4.2 | -5.9
CCOc1cc(/C=C2/NC(=O)NC2=O)cc(Br)c1OCc1ccc(C(=O)O)cc1 | 6.0 | 85.7* | 460.3 | -2.6 | -1.0 | -12.7
O=C(COC(=O)c1cccc(Cl)c1)Nc1cc(Cl)ccc1Oc1ccccc1 | -3.8 | -2.0 | -5.6 | 2.4 | -8.7 | -2.4
Cc1ccccc1OCC(=O)NNC(=S)NC(=O)c1ccco1 | 8.6 | 98.7* | -4.9 | 2.8 | 6.4 | -9.5
COc1ccc(CC(=S)N2CCOCC2)cc1 | -9.0 | 72.8* | -16.6 | 3.3 | -12.0 | 7.8
Cn1c(SCC(=O)NCCN2C(=O)CSC2=O)nnc1-c1ccccc1 | -5.9 | -7.4 | -11.6 | 5.2 | 7.7 | -3.3
C=CCn1c(CCNC(=O)c2ccccc2F)nnc1SCC(=O)Nc1nc2ccccc2s1 | -8.5 | 11.6 | -4.7 | -3.2 | -0.5 | -7.3
Cc1cc(C)c2c(c1)-c1c(ssc1=S)C(C)(C)N2C(=O)CSc1nncn1C | -6.8 | 62.4* | 62.9 | 11.8 | -4.0 | -6.9
COC(=O)[C@]1(C)N[C@H](CN(C)S(=O)(=O)c2ccc(C)cc2)[C@@H]2C(=O)N(Cc3ccccc3)C(=O)[C@@H]21 | x | x | -7.8 | -2.3 | 61.6* | 5.0
CCOC(=O)COc1ccc2c(C#N)c3ccccn3c2c1 | 5.8 | -9.0 | x | x | x | 5.5
O=C(CNC(=O)c1cncc(Br)c1)Nc1ccc(F)c(F)c1F | 6.4 | 55.3 | 10.8 | -4.0 | 9.8 | -9.3
C1CN(CC23CC4CC(CC(C4)C2)C3)CCO1 | 8.1 | -9.2 | 344.0* | -5.3 | -8.3 | 8.0
CCc1ccc(OCc2n[nH]c(=S)n2Cc2ccccc2)cc1 | -22.5 | 89.7* | -19.7 | 12.5 | -1.1 | 2.2
O=C(CSc1ccc(-c2ccncc2)nn1)c1ccccc1 | 2.1 | 3.3 | 209.6 | -1.0 | 3.0 | -5.9
O=C(CCCn1c(=S)[nH]c2cc3c(cc2c1=O)OCO3)N1CCc2ccccc2C1 | -5.6 | -47.8 | 100.4 | -4.0 | -7.9 | 2.2
N=C(N)c1ccc(OCCCCCOc2ccc(C(=N)N)cc2)cc1 | -9.7 | 15.8 | 122.7 | 61.0* | -7.6 | 12.5
CC(C)CNC(=S)NNC(=O)c1csc2c1CCC(C)C2 (stereo not drawn) | 1.7 | 83.5* | -8.1 | 0.1 | 3.5 | -12.7
Cn1c(CC(=O)Nc2ccc(Cl)c(Cl)c2)nnc1SCC(=O)N1CCN(c2ccccc2)CC1 | -8.5 | 32.9 | -2.8 | 4.0 | -4.8 | -9.1
COc1ccc(-n2c(CNC(=O)c3ccc(S(=O)(=O)N4CCCC4)cc3)n[nH]c2=S)cc1 | -18.3 | -66.8 | 51.5 | 3.0 | -1.2 | 9.5
O=C(COC(=O)c1ccco1)NCc1ccc(F)cc1 | -5.6 | 32.3 | 4.2 | -6.4 | 4.5 | -14.6
O=[N+]([O-])c1cc(C(F)(F)F)ccc1NC1CCN(Cc2ccccc2)CC1 | -2.2 | 38.3 | 80.9 | 3.9 | -3.7 | -14.3
CCN(C[C@H]1N[C@@](Cc2ccccc2)(C(=O)OC)[C@H]2C(=O)N(Cc3ccccc3)C(=O)[C@@H]12)S(=O)(=O)c1ccccc1 | x | x | 16.0 | -7.8 | 60.6* | -14.0
COc1cc(C(=O)NCCCc2nc3ccccc3n2Cc2cc(C)ccc2C)cc(OC)c1OC | -22.0 | -6.1 | 1.8 | x | -0.4 | -8.3
CNC(=O)c1ccccc1NC(=O)c1ccco1 | -7.3 | 1.7 | 15.7 | -3.3 | -1.9 | -12.7
SMILES | pCIP destab | PHOSPHO1 block | Mot1-301 SUMO | HDAC3 inh | JMJD2C inh | PvdQ inh
COc1ccc(N(CC(O)CN2CCOCC2)S(=O)(=O)c2ccccc2)cc1 (stereo not drawn) | -4.5 | 8.2 | 12.5 | -7.5 | 5.2 | 4.7
CCOC(=O)c1c(C)nc(C)c(C(=O)OCC)c1-c1cccc(N)c1 | -2.0 | 60.0* | 20.8 | -8.8 | -1.2 | -4.4
O=C(c1cc(COc2ccc(F)cc2F)on1)N1CCCC(c2ccccc2)C1 (stereo not drawn) | -23.2 | 60.1* | 11.1 | 8.4 | 10.6 | -9.3
C(=N\Nc1nn[nH]n1)/c1ccccc1 | 3.9 | 71.0* | -2.6 | 5.2 | -4.9 | -1.0
O=C(CCn1c(=S)[nH]c2cc3c(cc2c1=O)OCO3)N1CCc2ccccc2C1 | 1.4 | 66.4* | -5.8 | 10.9 | -1.8 | x
S=c1nn[nH]n1C12CC3CC(CC(C3)C1)C2 | 1.7 | 101.6* | 14.2 | -1.1 | -13.7 | 0.2
CCC1CCCCN1CCCNC(=O)C1CCN(c2nnc(-n3cccc3)s2)CC1 (stereo not drawn) | 4.4 | 41.2 | 238.7 | 1.8 | 3.0 | -4.0
COCCn1c(C)cc(C(=O)CSc2nncn2-c2ccccc2)c1C | -9.9 | 94.8* | -16.8 | 5.9 | 1.7 | -7.2
Cc1cccc(N(CC(=O)NC2CCCCC2)C(=O)CCCC(=O)Nc2ccccn2)c1C | 1.5 | 36.0 | -1.7 | -0.6 | 25.9 | -8.7
Cc1ccc(CN2CCN(C(=O)c3ccncc3)CC2)cc1 | -5.0 | 68.4* | 1.5 | 1.1 | -3.0 | -3.3
O=C(CN1CCOCC1)NN=C(c1ccccc1)c1ccccc1 | -13.5 | 5.1 | 2.6 | 1.1 | 1.0 | -0.9
COc1ccc(-n2nc(C(=O)NCC(=O)NCCCN3CCN(C)CC3)c3ccccc3c2=O)cc1 | -11.2 | 43.3 | -8.3 | 3.9 | 1.1 | -15.1
O=C(NC(=S)NCCC1=CCCCC1)c1cccnc1 | 3.2 | 32.8 | 17.3 | 1.0 | -6.2 | -9.2
CN1CCN(C(=O)c2ccc3c(=O)n(Cc4ccco4)c(=S)[nH]c3c2)CC1 | -1.2 | 68.6* | 9.8 | 1.2 | -4.0 | 6.4
O=C(c1cccs1)N1CCC(c2nc3c(nnn3Cc3ccccc3Cl)c(=O)[nH]2)CC1 | -3.5 | 49.2 | 14.0 | -2.9 | 2.4 | -22.4
CCOC(=O)CN=C1CC(C)(C)CC2=C1Sc1ncnc(N(C)C)c1N2 | 7.5 | 96.8* | x | x | 0.6 | 1.4
O=C(O)CN1C(=O)/C(=C\c2cccc(OC(=O)c3ccco3)c2)SC1=S | -7.1 | -13.0 | 416.8* | 8.8 | -5.0 | -16.5
Cc1cc(C(=O)CSc2n[nH]c(N)n2)c(C)n1C1CC1 | 2.1 | 95.9* | 245.4 | 7.1 | -0.1 | -9.9
FC(F)(F)c1cccc(Cc2noc(CN3CCCC(OCc4ccccn4)C3)n2)c1 (stereo not drawn) | -14.2 | 64.2* | -24.9 | 2.8 | -11.7 | -19.3
c1ccc(-c2nc(-c3ccco3)cs2)nc1 | -2.4 | 18.2 | 9.9 | 3.3 | 55.8* | -8.7
N#CCCn1nc(Cc2cccc3ccccc23)c(C#N)c1N | x | x | 331.2* | 14.4 | -0.5 | -13.4
COc1ccc(N2CCN(C(=O)CNC(=O)Cc3ccccc3)CC2)cc1 | -21.2 | x | 1.3 | -4.4 | 4.5 | 3.7

Bioassay records: PubChem BioAssay, several laboratories
